In PubChem BioAssay AID1159580 (chemical genetic matrix, 2015):
The whole screen tested about 5,500 compounds, of which about 2,000 (36%) were called active. Not shown: some 18% with an inconclusive outcome. Rule as the data show it: active = normalized growth mostly below about 0.91 (no sharp cut-off); inconclusive = no clear call, values can overlap the other calls; inactive = mostly above about 0.92. Some of the results follow.

Test: chemical genetic growth profiling, strain panel (AID 1159580);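 also: tested at 20 µM; growth read once vehicle control cultures reached saturation at 30 °C; 1 = growth at the plate median or of vehicle wells; lower values mean less growth of the strain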
Conditions: S. cerevisiae deletion strains, growth OD
[1] = locus YAR019C, strain CDC15, hits give low values
[2] = locus YBL105C, strain PKC1, hits give low values
[3] = locus YBR135W, strain CKS1, hits give low values
[4] = locus YBR136W, strain MEC1, hits give low values
[5] = locus YBR160W, strain CDC28, hits give low values
[6] = locus YDL017W, strain CDC7, hits give low values
[7] = locus YDL028C, strain MPS1, hits give low values
[8] = locus YDL101C, strain DUN1, hits give low values
[9] = locus YDL108W, strain KIN28, hits give low values
[10] = locus YDL132W, strain cdc53, hits give low values
[11] = locus YDL214C, strain PRR2, hits give low values
[12] = locus YDR052C, strain DBF4, hits give low values
[13] = locus YDR054C, strain cdc34, hits give low values
[14] = locus YDR226W, strain ADK1, hits give low values
[15] = locus YDR477W, strain SNF1, hits give low values
[16] = locus YER123W, strain YCK3, hits give low values
[17] = locus YER133W, strain GLC7, hits give low values
[18] = locus YFL009W, strain cdc4, hits give low values
[19] = locus YFL029C, strain CAK1, hits give low values
[20] = locus YFR003C, strain YPI1, hits give low values
[21] = locus YFR019W, strain FAB1, hits give low values
[22] = locus YFR028C, strain CDC14, hits give low values
[23] = locus YGR040W, strain KSS1, hits give low values
[24] = locus YGR052W, strain FMP48, hits give low values
[25] = locus YGR092W, strain DBF2, hits give low values
[26] = locus YHR030C, strain SLT2, hits give low values
[27] = locus YHR079C, strain IRE1, hits give low values
[28] = locus YHR082C, strain KSP1, hits give low values
[29] = locus YHR205W, strain SCH9, hits give low values
[30] = locus YIL147C, strain SLN1, hits give low values
[31] = locus YJL095W, strain BCK1, hits give low values
[32] = locus YJL128C, strain PBS2, hits give low values
[33] = locus YJL157C, strain FAR1, hits give low values
[34] = locus YJR016C, strain ILV3, hits give low values
[35] = locus YJR066W, strain TOR1 (second series), hits give low values
[36] = locus YJR066W, strain TOR1, hits give low values
[37] = locus YKL048C, strain ELM1, hits give low values
[38] = locus YKL067W, strain YNK1, hits give low values
[39] = locus YKL101W, strain HSL1, hits give low values
[40] = locus YKL193C, strain SDS22, hits give low values
[41] = locus YKL203C, strain TOR2, hits give low values
[42] = locus YLR113W, strain HOG1, hits give low values
[43] = locus YLR133W, strain CKI1, hits give low values
[44] = locus YLR403W, strain SFP1, hits give low values
[45] = locus YML070W, strain DAK1, hits give low values
[46] = locus YMR001C, strain CDC5, hits give low values
[47] = locus YMR205C, strain PFK2 (second series), hits give low values
[48] = locus YMR277W, strain FCP1, hits give low values
[49] = locus YNL006W, strain LST8, hits give low values
[50] = locus YNL020C, strain ARK1, hits give low values
[51] = locus YNL161W, strain CBK1, hits give low values
[52] = locus YNL183C, strain NPR1, hits give low values
[53] = locus YNL207W, strain RIO2, hits give low values
[54] = locus YNL222W, strain SSU72, hits give low values
[55] = locus YNL307C, strain MCK1 (second series), hits give low values
[56] = locus YOL078W, strain AVO1, hits give low values
[57] = locus YOL136C, strain PFK27, hits give low values
[58] = locus YOR061W, strain CKA2, hits give low values
[59] = locus YOR119C, strain RIO1, hits give low values
[60] = locus YOR231W, strain MKK1, hits give low values
[61] = locus YOR329C, strain SCD5, hits give low values
[62] = locus YPL031C, strain PHO85, hits give low values
[63] = locus YPL153C, strain RAD53, hits give low values
[64] = locus YPL204W, strain HRR25, hits give low values
[65] = locus YPL209C, strain IPL1, hits give low values
[66] = locus YPL256C, strain CLN2, hits give low values
[67] = locus YPR025C, strain CCL1, hits give low values
[68] = locus YPR106W, strain ISR1, hits give low values
[69] = locus YPR111W, strain DBF20, hits give low values
[70] = strain NNK1, hits give low values
[71] = strain TSCII, hits give low values

Measured: normalized growth

Cc1onc(-c2c(F)cccc2Cl)c1C(=O)ON=C1C2CC3CC(C2)CC1C3
inactive: [1] 1.06 | [8] 0.97 | [10] 1.06 | [11] 0.955 | [12] 0.997 | [13] 1.04 | [15] 0.965 | [16] 0.939 | [17] 0.979 | [18] 1.06 | [19] 1.07 | [21] 0.967 | [22] 1.02 | [23] 0.953 | [24] 0.974 | [25] 0.982 | [26] 0.895 | [27] 0.967 | [28] 0.981 | [29] 0.85 | [31] 0.968 | [32] 1.01 | [33] 0.95 | [34] 1.04 | [35] 0.924 | [36] 0.98 | [37] 0.968 | [38] 0.974 | [39] 0.94 | [41] 0.969 | [43] 0.951 | [44] 0.894 | [45] 0.934 | [47] 0.971 | [48] 1.06 | [50] 0.955 | [52] 0.917 | [53] 1.03 | [55] 0.953 | [56] 1.05 | [57] 0.933 | [58] 0.965 | [59] 0.976 | [60] 0.9 | [62] 0.975 | [63] 0.959 | [64] 0.931 | [66] 0.866 | [68] 1.04 | [69] 1.06 | [70] 1.03 | [71] 1.04
active: [2] 1.11 [resistant] | [3] 1.09 [resistant] | [4] 1.08 [resistant] | [5] 1.08 [resistant] | [6] 1.08 [resistant] | [7] 1.08 [resistant] | [9] 1.09 [resistant] | [14] 1.06 [resistant] | [20] 1.09 [resistant] | [30] 1.1 [resistant] | [40] 1.08 [resistant] | [42] 0.816 | [46] 1.07 [resistant] | [49] 1.1 [resistant] | [51] 1.08 [resistant] | [54] 1.1 [resistant] | [61] 1.1 [resistant] | [65] 1.09 [resistant] | [67] 1.1 [resistant]

Cc1onc(-c2c(Cl)cccc2Cl)c1C(=O)NNc1c(Cl)cccc1Cl
inactive: [1] 0.962 | [2] 0.978 | [3] 0.986 | [4] 0.977 | [5] 0.975 | [6] 0.977 | [7] 0.97 | [8] 0.976 | [9] 0.971 | [10] 0.978 | [11] 0.941 | [12] 0.99 | [13] 0.972 | [14] 0.982 | [15] 0.932 | [16] 0.961 | [17] 0.961 | [18] 0.974 | [19] 0.983 | [20] 0.98 | [21] 0.972 | [22] 0.97 | [23] 0.941 | [24] 0.998 | [25] 0.987 | [27] 0.957 | [28] 1.01 | [29] 0.956 | [30] 0.977 | [31] 0.907 | [32] 0.923 | [33] 0.976 | [34] 0.988 | [35] 0.96 | [36] 0.957 | [37] 0.981 | [38] 0.941 | [39] 0.949 | [40] 0.986 | [41] 1.03 | [43] 0.976 | [44] 0.967 | [45] 0.942 | [46] 0.976 | [47] 0.963 | [48] 0.967 | [49] 0.979 | [50] 0.988 | [51] 0.989 | [52] 1 | [53] 0.991 | [54] 0.977 | [55] 0.972 | [56] 0.982 | [57] 0.956 | [58] 0.974 | [59] 0.957 | [60] 0.927 | [61] 0.981 | [62] 0.937 | [63] 0.921 | [64] 0.945 | [65] 0.986 | [66] 0.858 | [67] 0.976 | [68] 0.96 | [69] 0.956 | [70] 0.986 | [71] 0.983
active: [26] 0.794 | [42] 0.827
